In assay [1] the target is T1, Ephrin type-A receptor 3 (Homo sapiens) (UniProt P29320).
T1 sequence (whole entry): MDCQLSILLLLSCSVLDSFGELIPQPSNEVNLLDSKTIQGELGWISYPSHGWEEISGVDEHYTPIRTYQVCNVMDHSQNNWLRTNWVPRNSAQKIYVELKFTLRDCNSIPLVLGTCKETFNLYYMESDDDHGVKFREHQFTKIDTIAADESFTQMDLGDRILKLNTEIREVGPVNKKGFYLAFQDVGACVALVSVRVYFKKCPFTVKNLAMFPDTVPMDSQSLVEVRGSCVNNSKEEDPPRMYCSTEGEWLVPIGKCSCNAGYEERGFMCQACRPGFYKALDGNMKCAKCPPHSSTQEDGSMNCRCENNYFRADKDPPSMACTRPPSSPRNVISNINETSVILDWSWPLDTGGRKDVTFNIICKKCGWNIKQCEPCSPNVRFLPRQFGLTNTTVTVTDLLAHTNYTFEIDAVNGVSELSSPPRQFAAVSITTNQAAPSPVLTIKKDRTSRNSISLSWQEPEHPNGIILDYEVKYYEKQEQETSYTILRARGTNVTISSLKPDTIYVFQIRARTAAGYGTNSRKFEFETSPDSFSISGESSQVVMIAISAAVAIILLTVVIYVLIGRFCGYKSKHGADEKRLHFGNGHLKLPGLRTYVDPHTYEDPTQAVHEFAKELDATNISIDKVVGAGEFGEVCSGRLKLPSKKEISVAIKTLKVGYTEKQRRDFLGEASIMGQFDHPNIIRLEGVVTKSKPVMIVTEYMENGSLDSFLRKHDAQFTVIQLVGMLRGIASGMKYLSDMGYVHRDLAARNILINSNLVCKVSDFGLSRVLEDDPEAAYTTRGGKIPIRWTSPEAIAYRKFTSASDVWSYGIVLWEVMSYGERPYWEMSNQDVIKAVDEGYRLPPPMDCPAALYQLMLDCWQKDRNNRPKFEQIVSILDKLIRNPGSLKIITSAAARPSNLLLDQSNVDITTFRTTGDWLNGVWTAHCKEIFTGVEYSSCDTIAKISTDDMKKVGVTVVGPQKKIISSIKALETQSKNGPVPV
Conditions: at 10 µM.

In assay [2] the target is Ephrin type-A receptor 4 (Homo sapiens) (UniProt P54764). Conditions: at 1 µM.
Chain of Ephrin type-A receptor 4 (Homo sapiens) (P54764 whole entry): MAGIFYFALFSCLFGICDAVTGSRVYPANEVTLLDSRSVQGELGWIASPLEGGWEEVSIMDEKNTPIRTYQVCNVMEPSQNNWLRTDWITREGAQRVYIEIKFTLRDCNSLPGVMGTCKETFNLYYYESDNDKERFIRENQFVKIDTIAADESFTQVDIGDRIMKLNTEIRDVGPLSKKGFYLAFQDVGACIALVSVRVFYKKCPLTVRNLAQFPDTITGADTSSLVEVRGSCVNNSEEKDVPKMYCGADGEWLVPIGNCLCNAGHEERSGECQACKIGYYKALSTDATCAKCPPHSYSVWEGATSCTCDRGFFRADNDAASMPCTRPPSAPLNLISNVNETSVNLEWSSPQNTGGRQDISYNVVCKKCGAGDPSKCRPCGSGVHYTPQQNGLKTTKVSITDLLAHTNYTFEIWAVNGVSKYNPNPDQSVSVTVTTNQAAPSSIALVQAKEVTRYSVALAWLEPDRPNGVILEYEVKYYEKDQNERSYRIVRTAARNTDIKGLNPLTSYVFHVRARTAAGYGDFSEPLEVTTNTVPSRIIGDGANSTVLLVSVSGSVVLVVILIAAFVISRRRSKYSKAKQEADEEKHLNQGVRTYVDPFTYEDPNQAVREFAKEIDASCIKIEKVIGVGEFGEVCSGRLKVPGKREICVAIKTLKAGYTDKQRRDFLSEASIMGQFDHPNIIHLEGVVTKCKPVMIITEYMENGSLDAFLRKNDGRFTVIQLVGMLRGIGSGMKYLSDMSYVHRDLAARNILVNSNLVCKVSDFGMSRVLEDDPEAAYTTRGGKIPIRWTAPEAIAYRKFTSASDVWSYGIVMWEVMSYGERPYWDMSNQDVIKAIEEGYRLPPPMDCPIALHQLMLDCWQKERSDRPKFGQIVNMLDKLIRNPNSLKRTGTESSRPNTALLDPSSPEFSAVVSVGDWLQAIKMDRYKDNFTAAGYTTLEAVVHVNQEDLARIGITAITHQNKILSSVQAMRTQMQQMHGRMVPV
Assay [3] shares this target. Conditions: at 10 µM.
The target in assay [4] is Ephrin type-A receptor 5 (Homo sapiens) (UniProt P54756). Conditions: at 1 µM.
Chain of Ephrin type-A receptor 5 (Homo sapiens) (P54756 whole entry): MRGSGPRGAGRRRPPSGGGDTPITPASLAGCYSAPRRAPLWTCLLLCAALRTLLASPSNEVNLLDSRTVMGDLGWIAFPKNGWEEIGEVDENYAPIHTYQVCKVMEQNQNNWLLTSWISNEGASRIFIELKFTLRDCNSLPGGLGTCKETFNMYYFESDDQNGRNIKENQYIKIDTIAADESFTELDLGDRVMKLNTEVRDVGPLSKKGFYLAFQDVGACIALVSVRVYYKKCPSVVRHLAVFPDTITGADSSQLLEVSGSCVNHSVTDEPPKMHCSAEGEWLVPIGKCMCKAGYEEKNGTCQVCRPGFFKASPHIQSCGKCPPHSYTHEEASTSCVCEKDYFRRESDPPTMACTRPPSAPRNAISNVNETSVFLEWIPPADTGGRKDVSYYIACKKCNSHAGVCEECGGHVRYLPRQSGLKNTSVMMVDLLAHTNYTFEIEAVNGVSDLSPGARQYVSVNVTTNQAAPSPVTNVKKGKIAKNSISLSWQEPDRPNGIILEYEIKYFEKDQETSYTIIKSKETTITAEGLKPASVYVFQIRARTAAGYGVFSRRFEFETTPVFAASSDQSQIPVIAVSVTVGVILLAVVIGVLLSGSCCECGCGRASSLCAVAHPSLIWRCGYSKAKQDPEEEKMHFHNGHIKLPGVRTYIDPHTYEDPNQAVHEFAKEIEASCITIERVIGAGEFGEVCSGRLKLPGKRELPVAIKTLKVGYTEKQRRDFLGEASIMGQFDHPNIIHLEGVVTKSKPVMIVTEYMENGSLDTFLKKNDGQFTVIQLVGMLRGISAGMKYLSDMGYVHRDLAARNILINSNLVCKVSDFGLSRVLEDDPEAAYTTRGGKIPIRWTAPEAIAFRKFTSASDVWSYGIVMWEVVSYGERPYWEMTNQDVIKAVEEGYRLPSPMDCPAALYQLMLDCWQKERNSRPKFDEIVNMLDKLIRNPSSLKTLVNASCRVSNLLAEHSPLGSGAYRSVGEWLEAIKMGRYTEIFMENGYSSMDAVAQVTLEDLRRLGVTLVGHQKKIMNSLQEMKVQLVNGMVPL
Assay [5] has the same target. The settings on record: at 10 µM.
For assay [6], the target named is Ephrin type-A receptor 7 (Homo sapiens) (UniProt Q15375). The settings on record: at 1 µM.
Chain of Ephrin type-A receptor 7 (Homo sapiens) (Q15375 28-998 limits assumed): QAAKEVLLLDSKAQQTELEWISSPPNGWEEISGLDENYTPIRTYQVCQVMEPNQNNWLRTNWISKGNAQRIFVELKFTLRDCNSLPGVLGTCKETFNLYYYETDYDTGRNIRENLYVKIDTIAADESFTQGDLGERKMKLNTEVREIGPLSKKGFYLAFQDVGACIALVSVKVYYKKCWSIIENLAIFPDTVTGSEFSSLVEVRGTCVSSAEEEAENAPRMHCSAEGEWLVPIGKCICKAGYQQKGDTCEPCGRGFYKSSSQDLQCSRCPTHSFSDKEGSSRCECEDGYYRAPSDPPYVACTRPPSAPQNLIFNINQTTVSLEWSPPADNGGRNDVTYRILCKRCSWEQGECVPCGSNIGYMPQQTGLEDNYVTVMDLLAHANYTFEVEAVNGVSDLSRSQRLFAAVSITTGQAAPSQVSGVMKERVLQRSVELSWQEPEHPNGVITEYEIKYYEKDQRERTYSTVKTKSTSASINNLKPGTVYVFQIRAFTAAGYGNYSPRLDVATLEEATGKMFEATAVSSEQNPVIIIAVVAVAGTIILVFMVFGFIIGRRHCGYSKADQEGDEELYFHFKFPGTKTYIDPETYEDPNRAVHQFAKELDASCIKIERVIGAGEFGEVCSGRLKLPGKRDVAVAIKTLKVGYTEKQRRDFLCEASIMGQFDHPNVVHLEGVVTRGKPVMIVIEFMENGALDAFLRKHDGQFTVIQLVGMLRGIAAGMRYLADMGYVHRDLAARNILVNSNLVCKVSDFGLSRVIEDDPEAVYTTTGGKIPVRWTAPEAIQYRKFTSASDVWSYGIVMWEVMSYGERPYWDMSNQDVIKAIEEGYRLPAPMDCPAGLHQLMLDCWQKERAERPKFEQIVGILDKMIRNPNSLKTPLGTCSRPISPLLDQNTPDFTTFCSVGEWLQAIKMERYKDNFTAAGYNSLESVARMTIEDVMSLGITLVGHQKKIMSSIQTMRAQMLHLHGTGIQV
Assay [7] shares this target. The settings on record: at 10 µM.
In assay [8] the target is T2, Ephrin type-A receptor 8 (Homo sapiens) (UniProt P29322).
T2 sequence (whole entry): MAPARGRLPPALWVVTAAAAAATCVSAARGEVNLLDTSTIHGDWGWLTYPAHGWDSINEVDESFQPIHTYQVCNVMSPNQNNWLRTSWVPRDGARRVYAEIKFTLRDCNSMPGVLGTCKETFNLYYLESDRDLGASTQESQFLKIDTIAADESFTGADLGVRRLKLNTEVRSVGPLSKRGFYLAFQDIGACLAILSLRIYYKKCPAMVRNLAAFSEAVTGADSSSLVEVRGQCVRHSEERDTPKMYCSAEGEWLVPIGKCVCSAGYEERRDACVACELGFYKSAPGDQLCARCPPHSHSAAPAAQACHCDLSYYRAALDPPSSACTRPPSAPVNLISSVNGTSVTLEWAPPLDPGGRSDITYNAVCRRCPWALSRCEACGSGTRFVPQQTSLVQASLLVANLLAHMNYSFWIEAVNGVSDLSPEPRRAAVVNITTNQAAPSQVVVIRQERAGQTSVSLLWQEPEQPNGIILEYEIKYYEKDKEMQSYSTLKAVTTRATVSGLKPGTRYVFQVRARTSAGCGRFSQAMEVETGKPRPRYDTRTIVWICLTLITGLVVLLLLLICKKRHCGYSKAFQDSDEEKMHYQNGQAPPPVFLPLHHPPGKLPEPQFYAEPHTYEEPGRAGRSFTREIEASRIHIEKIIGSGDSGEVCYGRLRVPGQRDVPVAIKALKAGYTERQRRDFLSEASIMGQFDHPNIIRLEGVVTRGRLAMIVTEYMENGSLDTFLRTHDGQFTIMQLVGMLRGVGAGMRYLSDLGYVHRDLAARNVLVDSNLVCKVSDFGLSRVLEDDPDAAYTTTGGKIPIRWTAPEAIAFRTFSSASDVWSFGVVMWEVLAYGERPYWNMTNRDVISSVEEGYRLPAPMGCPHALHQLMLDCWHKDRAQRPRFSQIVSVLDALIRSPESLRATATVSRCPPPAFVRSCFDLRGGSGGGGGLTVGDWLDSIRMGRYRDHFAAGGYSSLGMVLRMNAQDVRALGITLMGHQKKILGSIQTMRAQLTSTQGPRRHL
The settings on record: at 1 µM.

For assay [9], the target named is T2, Ephrin type-A receptor 8 (Homo sapiens). The settings on record: at 10 µM.
Assay [10] deals with T3, Ephrin type-B receptor 1 (Homo sapiens) (UniProt P54762).
T3 sequence (whole entry): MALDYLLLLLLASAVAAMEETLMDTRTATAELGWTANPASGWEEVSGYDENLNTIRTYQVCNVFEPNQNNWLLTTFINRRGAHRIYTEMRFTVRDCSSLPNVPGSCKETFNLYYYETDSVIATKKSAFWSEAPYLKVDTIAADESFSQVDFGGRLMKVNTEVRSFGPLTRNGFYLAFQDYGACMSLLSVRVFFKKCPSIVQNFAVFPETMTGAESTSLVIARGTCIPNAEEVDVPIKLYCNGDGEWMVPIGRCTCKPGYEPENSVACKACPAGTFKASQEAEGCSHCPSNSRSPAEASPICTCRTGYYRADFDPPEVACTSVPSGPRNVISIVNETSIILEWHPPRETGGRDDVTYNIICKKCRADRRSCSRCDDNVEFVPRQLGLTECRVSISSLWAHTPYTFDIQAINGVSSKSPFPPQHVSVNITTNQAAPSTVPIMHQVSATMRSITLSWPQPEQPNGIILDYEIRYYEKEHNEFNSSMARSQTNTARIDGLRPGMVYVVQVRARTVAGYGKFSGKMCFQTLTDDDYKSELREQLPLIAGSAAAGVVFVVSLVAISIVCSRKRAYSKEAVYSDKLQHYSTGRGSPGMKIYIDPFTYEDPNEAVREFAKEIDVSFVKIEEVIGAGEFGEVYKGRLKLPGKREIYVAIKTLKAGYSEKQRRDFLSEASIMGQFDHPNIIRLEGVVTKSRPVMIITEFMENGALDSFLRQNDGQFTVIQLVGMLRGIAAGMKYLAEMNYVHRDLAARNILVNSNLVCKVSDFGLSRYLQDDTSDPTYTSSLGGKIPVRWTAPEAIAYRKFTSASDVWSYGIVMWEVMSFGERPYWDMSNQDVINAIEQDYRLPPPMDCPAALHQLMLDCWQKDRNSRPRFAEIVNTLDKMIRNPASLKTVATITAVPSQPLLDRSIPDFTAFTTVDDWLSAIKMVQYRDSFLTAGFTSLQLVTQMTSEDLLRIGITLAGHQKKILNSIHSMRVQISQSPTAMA
The settings on record: at 1 µM.

The text below walks through data of ChEMBL document CHEMBL2218924, “A broad activity screen in support of a chemogenomic map for kinase signalling research and drug discovery” (Biochem J, 2013).

One may read the residual activity as the signal under treatment as a percentage of the control signal.

`COc1ccc(C(=O)Nc2sc3c(c2C(N)=O)CCCC3)cc1OC`: the residual activity in [1] was determined as 89%; in [2] it was 112%; in assay [3], 95%; in assay [4] it was 94%; in assay [5], 108%; in assay [6], 92%. Further, the residual activity in assay [7] was 87%; in assay [8], 107%; in assay [9], 85%; in assay [10], 83%.
